Assay results reported in PubChem BioAssay AID651747 (Johns Hopkins Ion Channel Center, 2012).
Screen size: about 2,400 compounds; about 950 (40%) were called active.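 How the source made its calls: active means thallium flux ratio, averaged over three wells, more than 5 SD below the buffer control mean; inactive means the rest.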 The full list was thinned out, with actives kept by preference.

Assay: nonspecific thallium influx blockers, KCNK3-free cells – cell-based, non-induced KCNK3 line, FluxOR thallium, triplicate, counter-screen for KCNK3 inhibitor project, primary screen (AID 651747);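 further: host cells are CHO cells without KCNK3 induction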;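 on thallium flux ratio (lower = more inhibition): ratio is peak minus trough fluorescence over baseline then normalized to buffer controls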
Conditions: non-induced KCNK3 parental cells, at 10 µM; outcome: FluxOR thallium flux; thallium flux ratio (lower = more inhibition): active compounds read low

SMILES	thallium flux ratio (lower = more inhibition)
CCCCCCN=C(CC)c1c(O)n(CCCC)c(=O)[nH]c1=O	0.126 (active)
CCOC(=O)C1SC2(C(F)(F)C(F)F)CC1(O)c1c(c(OC)c3occc3c1OC)O2 (stereo not drawn)	0.16 (active)
COc1ccccc1C1=NCc2nnc(CSC)n2-c2ccc(Cl)cc21	inactive
